Hit rate of the full screen: of about 330,000 compounds, about 1,700 (0.52%) were called active. The list comes from a sample in which actives are over-represented; it also holds similar structures and randomly drawn compounds. Unmarked numbers belong to inactive results. Calls follow the shape of the dose curve; as a rule, active = well fitted inhibition curve with a large enough effect; inconclusive = small, poorly fitted or top-dose-only effect; inactive = no such curve, though single readings can be large or run the other way.
Target: Beta-lactamase (Escherichia coli (strain K12)) (UniProt P00811)
Experiment: qHTS Inhibitors of AmpC Beta-Lactamase (assay without detergent); also: nearly all actives have a fitted effect of over 20% in size
Details: AmpC nitrocefin hydrolysis, absorbance 480 nm, 0.0001% Triton; series mostly up to 57.1 µM; activity change, negative = inhibition: at the top concentration
Description: NIH Molecular Libraries Probe Production Network [MLPCN] NIH Chemical Genomics Center [NCGC] Assay Provider: Professor Brian Shoichet, UCSF Assay Overview: This aggregation profiling approach exploits the sensitivity of aggregate formation to detergent. Inhibition of b-lactamase is measured in the presence and absence of 0.01% Triton X-100. This particular assay had the prescence of 0.01% Triton X-100. See Pubchem assay "Promiscuous and Specific Inhibitors of AmpC Beta-Lactamase (assay without detergent)" for related screen. Compounds that inhibit only in the absence of detergent are considered likely promiscuous aggregators. A screen of 1,030 compounds was performed in Brian Shoichet's lab in 96-well format. AmpC activity was measured by following the absorbance at 480 nm. Nitrocefin is a chromogenic substrate: while nitrocefin is yellow (lmax 390 nm), the product of its hydrolysis is red (lmax 486 nm, 17,000 M-1). AmpC beta lactamase was provided by Shoichet Lab, UCSF.
Buffer: 20 mM phosphate buffer, pH 7.0 Triton X-100: No Detergent screen: 0.0001%, Detergent screen: 0.01%. Reagents/Controls: Buffer in columns 3 and 4 as negative control (no enzyme). 5.3 nM AmpC in columns 1, 2, 5-48. Titration of UCSF compound 9 control (from 10 mM, then 1:2) pin-transferred to column 2. Column 1 is neutral (100% activity). Assay Steps: Six uL of reagents were dispensed to 1536-well Greiner black clear bottom plates. Compounds and controls (23 nL) were transferred via Kalypsys PinTool. The plates were incubated for 15 min at room temperature, and then 2 uL of 800 uM solution of nitrocefin was added to start the reaction. The plates were immediately transferred to and read every 20 seconds for 4 min on ViewLux (Perkin-Elmer) High-throughput CCD imager using 480 nm absorbance protocol. During dispense, reagent bottles were kept submerged into 4 deg C water bath. Keywords: NIH Roadmap, MLSCN, MLI, MLSMR, qHTS, NCGC, AmpC Beta-Lactamase, Aggregation
Potency is read from the fitted curve at half-maximal effect.

Chain of Beta-lactamase (Escherichia coli (strain K12)) (P00811 whole entry, looked up): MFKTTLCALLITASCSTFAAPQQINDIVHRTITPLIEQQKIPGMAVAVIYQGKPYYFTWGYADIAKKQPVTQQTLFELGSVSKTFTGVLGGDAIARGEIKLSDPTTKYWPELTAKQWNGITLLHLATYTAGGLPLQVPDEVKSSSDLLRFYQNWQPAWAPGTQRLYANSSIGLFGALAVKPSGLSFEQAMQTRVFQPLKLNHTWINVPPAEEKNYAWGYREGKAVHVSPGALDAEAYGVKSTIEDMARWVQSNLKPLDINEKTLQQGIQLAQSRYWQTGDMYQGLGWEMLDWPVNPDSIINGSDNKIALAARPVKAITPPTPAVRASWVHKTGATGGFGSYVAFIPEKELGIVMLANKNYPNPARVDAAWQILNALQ

| Structure (SMILES) | activity change, negative = inhibition | Potency |
| --- | --- | --- |
| CC(=O)c1c(C)c[nH]c1C | -13.8% | – |
| Cn1c(=O)c2c(nc(NCCNC(=O)c3ccco3)n2Cc2ccccc2F)n(C)c1=O | -7.23% | – |
| CCNC(=O)NC(=O)C(C)OC(=O)C1CCN(S(=O)(=O)c2ccccc2F)CC1 (stereo not drawn) | -3.92% | – |
| CCOc1ccc(N2C(=O)CN(c3cccc4ccccc34)C2=S)cc1 | – | 10 µM (active) |
| CC1CCN(C(=O)/C(=C\c2ccccc2F)NC(=O)c2ccccc2)CC1 | 9.38% | – |
| CC(C)Cn1c(CN(Cc2ccccc2)Cc2ccccc2)nc2c1c(=O)n(C)c(=O)n2C | – | 3.55 µM (active) |
| CSc1ccccc1NC(=O)C(C)N1C(=O)c2ccccc2S1(=O)=O (stereo not drawn) | -13.6% | – |
| O=S(=O)(Nc1cccc(-c2ccc(N3CCOCC3)nn2)c1)c1ccc(Cl)c(Cl)c1 | -15.7% | – |
| O=C(COC(=O)c1cc(=O)[nH]c2ccccc12)NCc1cccc(Cl)c1 | -23.1% | – |
| O=C1CCC(=O)N(c2ccccc2)N1 | 0.2% | – |
| O=C(CSc1nnc2scc(-c3ccc(F)cc3)n12)NCc1ccco1 | -21.6% | – |
| COc1cccc(Nc2nnc(SCC(=O)N3CC(=O)Nc4ccccc43)s2)c1 | -48.4% | – |
| CCCOC(=O)c1[nH]c2c(c1C)C(=O)CC(c1cc(OC)c(OC)c(OC)c1)C2 (stereo not drawn) | – | 2.51 µM (active) |
| O=C(O)CCCN1C(=O)c2ccccc2Sc2ncccc21 | -23.4% | – |
| CCOC(=O)N1CCN(Cc2oc(CO)cc(=O)c2O)CC1 | -9.1% | – |
| COc1cc(OC)cc(C(=O)NNC(=O)CNC(=O)c2ccc(Br)o2)c1 | -17.5% | – |
| Cc1cc(NC(=O)C(C)N2C(=O)c3ccccc3S2(=O)=O)no1 (stereo not drawn) | – | 25.1 µM (active) |
| CCOC(=O)C1C(c2ccc(O)cc2)NC(=O)NC1(O)C(F)(F)F (stereo not drawn) | 1.51% | – |
| CC(C)C(=O)Nc1nnc(Sc2ccc(N(C)C)cc2)s1 | -52% | – |
| CNC[C@H]1Oc2c(NC(=O)C3CCCCC3)cccc2C(=O)N([C@H](C)CO)C[C@@H]1C | -6.12% | – |
| C=C(C)Cn1c(N2CCN(CC)CC2)nc2c1c(=O)[nH]c(=O)n2C | -4.72% | – |
| Cc1ccc(C(=O)NNC(=O)c2ccc3c(c2)OCCO3)cc1 | -13.1% | – |
| COc1ccc(C)cc1Nc1nc(C)nc2c1oc1ccccc12 | -2.54% | – |

| Structure (SMILES) | activity change, negative = inhibition | Potency |
| --- | --- | --- |
| Cc1cc(NC(=O)COn2nnc3ccccc32)no1 | -10.9% | – |
| O=C(COC(=O)c1cc(=O)[nH]c2ccccc12)Nc1nc(-c2cccc(Br)c2)cs1 | – | 14.1 µM (active) |
| O=C(Cn1nc(Cc2cccnc2)c2ccccc2c1=O)NCC1CCCO1 (stereo not drawn) | – | 0.501 µM (active) |
| O=C(NCC(c1ccco1)N1CCc2ccccc21)c1cccc(F)c1 (stereo not drawn) | -31.7% | – |
| O=C1OC(NC(=O)c2ccccc2)C(N2CCOCC2)=C1Cl (stereo not drawn) | -19.8% | – |
| Cc1ccc(-n2c(C)cc(C(=O)CSc3nnc4ccccn34)c2C)cc1 | -0.189% | – |
| Cc1ccccc1C(=O)Nc1ccccc1NC(=O)c1ccccc1C | -28.1% | – |
| COc1cccc(CNC(=O)CN(C)S(=O)(=O)c2ccc3c(c2)c(=O)n(C)c(=O)n3C)c1 | 19.8% | – |
| CCOc1ccc(CN2CCNC(=O)C2CC(=O)NCCCC2CCCC2)cc1 (stereo not drawn) | 150% | – |
| CCOC(=O)c1ccc(NC(=O)CS(=O)(=O)c2cn(CC)c3ccccc23)cc1 | -17.8% | – |
| NS(=O)(=O)c1ccc(CNC(=O)c2cccc(S(=O)(=O)N3CCc4ccccc43)c2)cc1 | – | 14.1 µM (active) |
| O=C(c1cccnc1)N(c1cc2sc(=O)oc2c2ccccc12)S(=O)(=O)c1ccccc1 | -28.4% | – |
| COC(=O)c1ccc(/C=N/N2C(C)CCCC2C)cc1 (stereo not drawn) | -6.66% | – |
| CCOc1ccc2[nH]c(C(=O)N/N=C/c3cccc(OC)c3OC)cc2c1 | -27.1% | – |
| CNC(=S)N/N=C/c1cn(Cc2ccc(C)cc2)c2ccccc12 | -7.01% | – |
| Clc1cccc(CN2COc3c(cc(Cl)c4cccnc34)C2)c1 | – | 35.5 µM (active) |
| Cc1ccc(N2C(=O)C(CC(=O)Nc3cccc(F)c3)N(CCc3ccncc3)C2=O)cc1 (stereo not drawn) | 52.9% | – |
| O=C(CSc1nnc(-c2ccncc2)n1C1CCCCC1)Nc1ccccc1 | 29.1% | – |
| COc1cc2c(-c3ccc4c(c3)OCO4)c(-c3ccsc3)oc(=O)c2cc1OC | -30.6% | – |
| Cn1c(=O)n(C)c2cc(NS(=O)(=O)c3ccc(F)cc3)ccc21 | -28.5% [at 2.29 µM] | – |
| Cc1ccc(-c2csc3nnc(SCC(=O)NCc4ccco4)n23)cc1 | – | 0.316 µM (active) |
| CCN=C1SC(CC(=O)Nc2ccc(C)cc2)C(=O)N1CC (stereo not drawn) | 2.59% | – |
| Cn1cc(C(=O)NCc2ccccc2F)cn1 | -13.3% | – |

| Structure (SMILES) | activity change, negative = inhibition | Potency |
| --- | --- | --- |
| Cc1cc(Nc2cccc(F)c2)n2ncnc2n1 | -4.37% | – |
| CCC(C)Cn1c(O)cc2nn(-c3nc4ccccc4s3)c(=O)c-2c1C (stereo not drawn) | – | 17.8 µM (active) |
| CCC(C)NC(=O)c1ccccc1NC(=O)c1ccccc1N(C)S(C)(=O)=O (stereo not drawn) | -6.03% | – |
| Cc1ccc(CNC(=O)CC(NC(=O)c2ccccc2)c2ccccc2)cc1 (stereo not drawn) | -52.7% | – |
| Cc1cccc(C(C)C)c1NC(=O)COC(=O)C1CC(=O)N(Cc2ccccc2)C1 (stereo not drawn) | 32.1% | – |
| Cc1cc(=O)[nH]c(SCc2cccc(F)c2)n1 | -5.38% | – |
| O=C(COC(=O)c1ccc(Oc2ccccc2)cc1)Nc1nnc(-c2ccccc2)o1 | – | 12.6 µM (active) |
| Cn1c(-c2ccc(F)cc2)cnc1SCC(=O)NCc1ccco1 | 3.42% | – |
| Cc1csc(=O)n1CC(=O)OCC(=O)N(CC(C)C)c1c(N)n(Cc2ccccc2)c(=O)[nH]c1=O | -26.2% | – |
| CN(c1ccccn1)c1ncnc2[nH]ncc12 | 3.64% | – |
| CCn1c(SCCC(C)C)nnc1-c1c[nH]c2ccccc12 | -14.4% | – |
| Cc1cc2ncn(CCCCOc3ccccc3)c2cc1C | 38.5% | – |
| Cc1ccc(S(=O)(=O)N(Cc2ccccc2)c2ccccn2)cc1[N+](=O)[O-] | -57.8% | – |
| N/C(=N\S(=O)(=O)c1ccc(Cl)cc1)N1CCOCC1 | 5.56% | – |
| Cn1nccc1/C=N\NC(=O)c1ccc(Cl)cc1 | -18.8% | – |
| O=C(O)CCCC(=O)Nc1ccc(Oc2cccc(C(F)(F)F)c2)nc1 | -13.8% | – |
| Cc1ccccc1-c1nc(CS(=O)(=O)CC(=O)NC(C)c2ccccc2)c(C)o1 (stereo not drawn) | 17.9% | – |
| c1nc(COc2nsnc2N2CCOCC2)cs1 | 20.9% | – |
| Cc1cc(C)cc(C(=O)NC2C(=O)N3C(C(=O)O)=C(CSc4nnc(C)s4)CSC23)c1 (stereo not drawn) | -28.5% | – |
| Cn1c(=NC(=O)c2ccc3c(c2)OCCO3)sc2cc(S(C)(=O)=O)ccc21 | -16.1% | – |
| CCOC(=O)c1cccc(NC(=O)CN(c2ccc(C)cc2)S(=O)(=O)c2c(C)noc2C)c1 | -8.36% | – |
| COc1ccc(NC(=O)C(=O)NCC(c2ccco2)N2CCc3ccccc3C2)cc1 (stereo not drawn) | – | 28.2 µM (active) |

Reference: PubChem BioAssay AID485341 (National Center for Advancing Translational Sciences (NCATS), 2010)
